Screens: PubChem BioAssay, National Center for Advancing Translational Sciences (NCATS)
RORg inh: qHTS for inhibitors of ROR gamma transcriptional activity. Nuclear receptor ROR-gamma (Mus musculus), P51450. Potency, µM (highest dose often 53.6 µM), without a hit: at the top dose activity change, negative = inhibition, actives largely listed as inhibitors. Drosophila S2 Gal4-RORgamma UAS-luciferase reporter, 20 h. 5.4% of 310,000 active; also: potency is read from the fitted curve at half-maximal effect; nearly all actives have a fitted effect of over 60% in size
Target sequence (P51450 whole entry, looked up, the tested form may be a part): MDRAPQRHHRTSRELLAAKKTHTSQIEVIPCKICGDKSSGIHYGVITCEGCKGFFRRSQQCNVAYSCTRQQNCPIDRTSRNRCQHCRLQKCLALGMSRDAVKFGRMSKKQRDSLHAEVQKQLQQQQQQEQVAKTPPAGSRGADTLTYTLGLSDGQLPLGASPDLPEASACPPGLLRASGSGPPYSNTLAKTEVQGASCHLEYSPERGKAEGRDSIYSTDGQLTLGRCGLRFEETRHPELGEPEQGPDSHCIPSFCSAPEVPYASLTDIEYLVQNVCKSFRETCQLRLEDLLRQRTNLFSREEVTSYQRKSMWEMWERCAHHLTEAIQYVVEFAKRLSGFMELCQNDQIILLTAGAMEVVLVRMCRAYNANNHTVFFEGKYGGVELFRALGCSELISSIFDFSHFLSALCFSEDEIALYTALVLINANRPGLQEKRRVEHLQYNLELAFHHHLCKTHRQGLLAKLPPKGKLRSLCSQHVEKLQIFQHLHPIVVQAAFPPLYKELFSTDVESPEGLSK
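Drosophila S2 cells stably expressing Gal4-DBD/mouse RORγ fusion under metallothionein promoter plus UAS-luciferase; compound 1 h, then 700 uM CuSO4 induction for 20 h at ambient temperature; inhibition read as reduced luminescence.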
DT40 TDP1 CPT: qHTS for Inhibitors of human tyrosyl-DNA phosphodiesterase 1 (TDP1): qHTS in cells in presence of CPT; chicken DT40 Tdp1-/-;hTDP1 cells + 20 nM CPT, ATP luminescence, 48 h; Potency, µM (titrated, usually from 46.2 µM), without a hit: top-dose activity change, negative = growth inhibition, most hits filed as inhibitors; 12% of 420,000 active; AID 686979, 2013; also: potency is read from the fitted curve at half-maximal effect; nearly all actives have a fitted effect of over 55% in size
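Chicken DT40 Tdp1-/- cells stably complemented with human TDP1 were seeded at 400 cells/well in medium containing 20 nM camptothecin, exposed to pin-transferred compounds, and grown at 37 °C for at least 48 hr. Viability was read as ATP luminescence.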
Gal4-VP16 FLuc: VP16 counterscreen qHTS for inhibitors of ROR gamma transcriptional activity; Drosophila S2 Gal4-VP16 UAS-luciferase, luminescence, 20 h; 3.5% of 310,000 active; Potency, µM (series often up to 53.6 µM), for inactives: at the top dose activity, negative = inhibition, most hits filed as inhibitors; AID 2546, 2010;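 also: Gal4-VP16 expression switched on by copper sulfate through the metallothionein promoter; potency is read from the fitted curve at half-maximal effect; nearly all actives have a fitted effect of over 50% in size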
IL1B secr inh: qHTS for Inhibitors of Inflammasome Signaling: IL-1-beta AlphaLISA Primary Screen; THP-1 LPS/ATP IL-1B secretion, AlphaLISA, 16 h; active compounds read low; activity change, % at 57.5 µM; 4.7% of 360,000 active; AID 743279, 2014; in the data active = activity change below about -50%; inconclusive = mostly about -30% to -49%
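THP-1 cells pretreated 1 hr with compounds (up to 57.5 uM final), then stimulated with LPS (250 ng/mL final) plus ATP (1.25 mM final); secreted IL-1B measured by AlphaLISA after 16 hr, decreased signal indicating inhibition.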
DT40 TDP1 no CPT: qHTS for Inhibitors of human tyrosyl-DNA phosphodiesterase 1 (TDP1): qHTS in cells in absence of CPT; DT40 Tdp1-/- hTDP1 cells, no CPT, ATP luminescence, 48 h; AID 686978, 2013; 15% of 420,000 active; Potency, µM (series often up to 46.2 µM), without a hit: at the top dose activity change, negative = growth inhibition, actives largely listed as inhibitors; also: potency is read from the fitted curve at half-maximal effect; nearly all actives have a fitted effect of over 55% in size
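Readout: luminescence from CellTiter-Glo after 30 min in the dark at RT. Cells: DT40 Tdp1-/- with stable hTDP1, 400/well. Exposure: compounds alone, ≥48 hr, 37 °C.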
ELG1 DNA repair: qHTS screen for small molecules that inhibit ELG1-dependent DNA repair in human embryonic kidney (HEK293T) cells expressing luciferase-tagged ELG1; 2.3% of 330,000 active; Potency, µM (doses to about 46.1 µM), for inactives: top-dose activity change, negative = inhibition, most hits filed as inhibitors; AID 504467, 2011; HEK293T ELG1-luciferase reporter, luminescence, 16 h; DNA damage induced by 5-fluorouridine; also: potency is read from the fitted curve at half-maximal effect; nearly all actives have a fitted effect of over 55% in size
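Step one: seed 2,000 cells per well. Step two: pin-transfer compound or DMSO alongside 5-fluorouridine. Step three: incubate 16 hr, 37 °C, 5% CO2. Step four: add ONE-Glo, wait 30 min, read luminescence.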
Numbers without * were called inactive; u = inconclusive; x = no result shown; [ ] = dose if it differs, or a comment. Compounds with a hit are over-represented: about 21% of the library has one in this group of screens. Unless noted, calls follow the shape of the dose curve; as a rule, active = well fitted curve in the direction sought with a large enough effect; inconclusive = small, poorly fitted or top-dose-only effect, or another doubt; inactive = no such curve, though single readings can be large; an effect the other way counts as inactive or inconclusive. % is scaled to controls: 0 for no effect and ±100 for the full control effect.

SMILES	RORg inh	DT40 TDP1 CPT	Gal4-VP16 FLuc	IL1B secr inh	DT40 TDP1 no CPT	ELG1 DNA repair
O=C(CSc1ncnc2sc3c(c12)CCC3)NCC1CCCO1 (configuration not stated)	13%	-5%	-15%	3	-2%	-6%
COC(=O)c1ccc(Cn2nnc3c(=O)[nH]c(C4CCCN(S(=O)(=O)c5ccc(C)cc5)C4)nc32)cc1 (configuration not stated)	-20%	-20%	-21%	-1	u	-14%
Cc1cc(C)cc(N(C(=O)c2csnn2)C(C(=O)NC2CCCC2)c2ccccn2)c1 (configuration not stated)	5%	4%	2%	0	-6%	6%
Cc1ccc(-n2nc3c(=O)n(CCCC(=O)NC(C)c4ccccc4)nc(C)c3c2C)cc1 (configuration not stated)	x	-23%	x	x	u	x
Cc1sc2ncnc(N3CCC(C(=O)Nc4ccc(Cl)c(Cl)c4)CC3)c2c1C	x	u	x	-7	u	u
COc1ccc(-c2nc3c4ccccc4n(CC(=O)Nc4cc(F)ccc4F)c(=O)n3n2)cc1	x	-1%	x	x	-28%	x
CCc1nc2ccc(C(=O)NCc3ccccc3OC)cn2c1N(C)Cc1ccc(OC)cc1	x	16µM*	x	-52*	21µM*	x
CCCS(=O)(=O)c1nc(S(=O)(=O)c2ccc(C)cc2)c(N2CCc3ccccc3C2)s1	8.9µM*	u	u	-9	u	-13%
CN1C2CCC1/C(=C/c1cccn1C)C(=O)/C2=C\c1cccn1C	5%	23µM*	-13%	-15	16µM*	u
COc1ccc(CNc2nn3c(-c4cccc(C(=O)N(C)C)c4)cnc3s2)cc1	x	23µM*	x	u	18µM*	x
N#C/C(=C\c1coc2ccc(O)cc2c1=O)C(=O)Nc1nc2ccccc2s1	u	9.2µM*	u	13	u	u
CCN(CC)c1ccc(C(=O)OCC(=O)NC2CCCCC2C)cc1 (configuration not stated)	11%	21µM*	-10%	33	15µM*	-9%
CCN(C(=O)C1CCCN(c2ncnc3c2nc2n3CCCCC2)C1)c1cccc(Cl)c1 (configuration not stated)	u	21µM*	5%	-2	10µM*	21µM*
OCc1nc2ccccc2n1CCCOc1ccc(Br)cc1	14%	16µM*	-3%	-11	18µM*	x
O=C(Cc1ccccc1F)Nc1cc(S(=O)(=O)N2CCOCC2)ccc1N1CCCC1	x	-9%	x	-8	-3%	6%
CC(C)c1cc(C(=O)NCc2ccc(F)cc2)no1	x	1%	x	x	-11%	x
O=C(N/N=C/c1cccc([N+](=O)[O-])c1)c1cccc(Br)c1	u	u	15%	2	-16%	u
Cc1ccc(OCCC(=O)OCC(=O)NC2CCCC(C)C2C)cc1 (configuration not stated)	x	-29%	x	0	7%	0%
CCOC(=O)/C=c1/s/c(=C/c2ccc3cc(OC)ccc3c2)c(=O)n1CC(=O)NCC1CCCO1 (configuration not stated)	x	16µM*	x	0	10µM*	x
Cc1cccc(C(C)C)c1NC(=O)C1CN(S(=O)(=O)c2ccccc2)CCN1S(=O)(=O)c1ccccc1 (configuration not stated)	10%	26µM*	-1%	-14	18µM*	-23%
CCCCOc1ccc(C2C(C(=O)c3ccc(C)o3)=C(O)C(=O)N2CC2CCCO2)cc1 (configuration not stated)	31%	u	-7%	-2	23µM*	-3%
COc1ccc(Nc2nc3c(S(=O)(=O)c4ccc(Br)cc4)nnn3c3ccsc23)c(OC)c1	x	16µM*	x	x	21µM*	x
O=C(c1ccc(Cl)cc1)C1CCN(C(=S)Nc2ccccc2)CC1	x	-17%	x	-11	16µM*	x
COc1ccc([C@H]2CC(=O)C=C(c3cc(Br)ccc3OC)C2)cc1	x	18µM*	x	5	16µM*	-23%
O=Nc1c(O)[nH]c2c(Cl)c(Cl)ccc12	-30%	x	0%	x	x	x
SMILES	RORg inh	DT40 TDP1 CPT	Gal4-VP16 FLuc	IL1B secr inh	DT40 TDP1 no CPT	ELG1 DNA repair
Cc1ccccc1-c1noc(-c2cc3ccccc3oc2=O)n1	x	-8%	x	x	u	x
CC(C)[C@@H](CC(=O)N[C@@H]1CCCC[C@H]1C(=O)N[C@H](CC(=O)N[C@@H](CCC(=O)O)CC(=O)O)Cc1c[nH]c2ccccc12)NC(=O)C[C@H](Cc1c[nH]c2ccccc12)NC(=O)[C@@H]1CNCC[C@H]1N	-34%	x	-6%	x	x	x
Cc1ccn2c(=O)nc(SCC(=O)NC3CCCC3)nc2c1	x	-28%	x	-1	-13%	-2%
CC(CNC(=O)c1ccccc1[N+](=O)[O-])NC(=O)c1ccccc1[N+](=O)[O-] (configuration not stated)	x	1%	x	17	-3%	x
Cc1ccc(S(=O)(=O)Nc2cccnc2)cc1	17%	u	-2%	22	29µM*	u
CCCOc1ccc(CNC(=O)Cn2cc3c(n2)-c2c(oc(C(=O)N4CCOCC4)c2C)CC3)cc1	x	u	x	x	23µM*	x
COC(=O)C1(CC(C)C)C=C2C(=C(c3ccccc3)C(=O)C2C)CN1 (configuration not stated)	1%	x	1%	x	x	x
O=C(Cn1cnc2scc(-c3ccccc3)c2c1=O)NCc1ccco1	26%	-18%	-2%	-8	u	-14%
